Holding throughout (assay): NCI-60 one-dose screen, 48 h (100 = growth as untreated, 0 = no growth, -100 = all killed)
Conditions in all cases: 10 µM unless noted

The subject of test [1] is NCI-H23 lung.
The test system of test [2] is NCI-H226 lung.
The subject of test [3] is NCI-H322M lung.
Test [4] has as its system HOP-62 NSCLC.
In test [5] the test system is NCI-H460 lung.
For test [6], the system named is HOP-92 NSCLC.
Test [7] relates to NCI-H522 lung.
In test [8] the test system is A549/ATCC NSCLC.
For test [9], the system named is 786-0 renal.
Test [10] has as its system COLO 205 colon.

For 27 compounds, growth results are on record in PubChem BioAssay (NCI).

This is part of a sample that, as a whole, favours compounds with a hit. Of some 83,000 tested, about 20% had one in any assay.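 Assay: single dose, 48 h. Readout: percent growth (0 = no net growth; negative = cell death). Active: <10.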 Values without a mark were called inactive. Calls of active or inactive are those of the source.

As for `CCN(CC)CCCNc1nc(C)cc(Nc2ccc3nc(C)cc(N)c3c2)n1`, the growth in [1] was 93%; in test [2], 104%; in [3], 95.5%; in test [4], 81%; in test [5] it was 110%; in test [6] it was 97.5%. The growth is 93.3% in test [7], 81% in test [8], 97.8% in test [9] and 97.4% in test [10].
Consider `COc1cc(C(=O)N2CCN(C(=O)c3ccco3)CC2)c(N)cc1OCc1ccccc1`, for which the growth in test [1] is 111%; in [2], 88.4%; in test [3], 91.3%; in test [4], 94.6%; in [5] it was 113%; in test [6] it was 61%. The growth is 84.4% in test [7], 93.3% in test [8], 95.6% in test [9] and 125% in test [10].
In the case of `COc1cccc(-c2nc3sccn3c2-c2ccnc(NCCCNS(=O)(=O)c3ccccc3)n2)c1`, the growth in test [1] was 36.1%; in [2], 23.3%; in test [3], 75.3%; in test [4] it was 119%; in test [5] it was 53.7%; in [6], 56.5%. Also, the growth in test [7] is 27.3%; in [8], 51.8%; in test [9], 62.6%; in test [10] it was 21.3%.
As for `COc1ccc(/C(=N\O)c2cc(OC)c(OC)c(OC)c2)c(OC)c1N`, the growth in test [1] is 34.7%; in test [2] it was 78.2%; in [3] it was 48.4%; in [4] it was 39.7%; in test [5] it was 6.35% (active); in [6], 78.7%. Further, the growth in [7] is -9.39% (active); in test [8], 43.2%; in test [9], 34.7%; in test [10], -0.741% (active).
With `CCOC(=O)[C@H](CSSc1ncnc2cc[nH]c12)NC(=O)[C@@H](C)c1ccc2cc(OC)ccc2c1`, the growth was 19.9% in test [1]; 39.9% in test [2]; 10.7% in test [3]; 23.2% in test [4]; 32.7% in [5]; 46% in test [6]. The growth in test [7] is 11.3%; in test [8], 59.9%; in test [9], 25.5%; in [10] it was 3.67% (active).
`CCNC(=O)C1CCCN1C(=O)C(CCCN=C(N)N)NC(=O)C(CC(C)C)NC(=O)C(CC(C)C)NC(=O)C(Cc1ccc(O)cc1)NC(=O)C(CO)NC(=O)C(Cc1c[nH]c2ccccc12)NC(=O)C(Cc1cnc[nH]1)NC(=O)C1CCC(=O)N1` (stereo not given): the growth in test [1] was 87.8%; in test [2], 111%; in test [3], 119%; in [4] it was 96.8%; in test [5] it was 107%; in [6] it was 92%. Besides, the growth was 74.1% in test [7], 81.6% in test [8], 104% in test [9] and 94.9% in test [10].
`O=c1[nH]c2ccccc2cc1-c1nnc(Cc2ccccc2)o1`: the growth in test [1] is 74.7%; in test [2], 85.3%; in [3] it was 92.3%; in test [4], 82.6%; in test [5], 92.2%; in [6], 76.2%. The growth was 71.2% in [7], 83.3% in test [8], 58.3% in [9] and 64.4% in test [10].
Turning to `COc1ccc(/C=C/C(=O)c2cc(OC)c(OC)c(OC)c2)cc1OCc1cn(Cc2ccc(F)cc2)nn1`, the growth in test [1] is 103%; in test [2] it was 76.8%; in test [3], 33.6%; in test [4], 4.52% (active); in test [5], 95.8%; in test [6] it was 55.9%. Besides, the growth is 26.4% in test [7], 29.7% in test [8], 49.3% in [9] and 66.4% in [10].
With `COc1ccc(/C=C/C(=O)c2ccc(NC(=O)CN3CCN(c4cc5c(cc4F)c(=O)c(C(=O)O)cn5C4CC4)CC3)cc2)cc1`, the growth in test [1] is 99.6%; in test [2], 94.8%; in test [3] it was 96.1%; in test [4], 98.2%; in [5] it was 112%; in test [6], 90.6%. In addition, the growth in test [7] is 111%; in [8], 96.8%; in [9], 89.8%; in test [10], 120%.
Take `CC(C)N(Cc1ccc(CN(C(=O)CCl)C(C)C)cc1)C(=O)CCl`: the growth is 19.8% in test [1]; -2.93% (active) in test [2]; 94.6% in [3]; -27.7% (active) in test [4]; 35.8% in test [5]; -65.4% (active) in test [6]. The growth was -75.6% (active) in [7], 57.4% in [8], -85.1% (active) in [9] and -54.3% (active) in test [10].
With `O=C(CNc1c(Cl)cccc1Cl)Nc1ccc(-c2nc3ccccc3s2)cc1`, the growth in test [1] was 40.9%; in test [2], 54.4%; in [3], 94.6%; in test [4], 118%; in [5], 91.2%; in test [6] it was 94.2%. Besides, the growth is -93.4% (active) in [7], 85.7% in [8], 24.1% in test [9] and 87.7% in test [10].
Regarding `COc1ccc(-c2nc3sccn3c2-c2ccnc(NCCCNS(=O)(=O)c3ccc(F)cc3)n2)cc1`, the growth in test [1] was 1.5% (active); in [2], -4.69% (active); in [3], 41.2%; in test [4] it was 30.9%; in test [5], 19.5%; in [6] it was 44.2%. Besides, the growth in test [7] is -1.46% (active); in test [8], 14%; in test [9] it was 35.5%; in test [10] it was 1.87% (active).
On to `COc1ccc(NC(=S)/N=c2\oc3c(OC)cccc3cc2-c2cc3ccccc3[nH]2)cc1`, for which the growth in [1] is 70.1%; in test [2], 58.8%; in [3] it was 80.8%; in test [4] it was 37.6%; in test [5], 69.8%; in test [6], -9.96% (active). The growth was 86.3% in [7], 85.2% in [8], 65% in test [9] and 101% in [10].
Consider `CCCCCCOc1ccc(C2(Cl)c3ccccc3N(C)c3ccccc32)cc1`, for which the growth in [1] is 24.5%; in test [2], 29.5%; in test [3] it was 57.1%; in test [4], 82.4%; in test [5], -25.7% (active); in test [6], 83.1%. In addition, the growth in test [7] is 55.4%; in test [8], 47.1%; in [9], 47.2%; in test [10] it was 61.7%.
As to `C#CCN1C(=O)/C(=c2\sc3n(c2=O)NC2C(N=3)N(CC)C(=O)N2CC)c2ccccc21` (stereo not given), the growth in [1] is 54.1%; in [2] it was 87.4%; in test [3] it was 95.8%; in [4], 80.9%; in [5], 99.2%; in [6] it was 76.4%. Also, the growth is 52.4% in test [7], 85.6% in test [8], 61.2% in test [9] and 37.1% in test [10].
For the compound `NC(N)=NC(N)=Nc1ccccc1-c1ccccc1`, the growth in test [1] is 100%; in [2] it was 111%; in [3], 105%; in [4], 115%; in test [5], 105%; in test [6] it was 109%. Besides, the growth in test [7] was 106%; in [8] it was 105%; in test [9], 106%; in [10], 125%.
On to `O=C(O)C(=Cc1c2ccccc2cc2ccccc12)C(=O)O`, for which the growth is 91.3% in test [1]; 109% in test [2]; 100% in [3]; 105% in test [4]; 112% in test [5]; 105% in test [6]. Moreover, the growth was 89.7% in [7], 92.1% in [8], 106% in [9] and 113% in test [10].
For `CC[C@H](C)[C@H]1NC(=O)[C@@H](N[C@](C)(O)[C@@H](N)CC(C)C)[C@@H](C)OC(=O)[C@H](Cc2ccc(OC)cc2)N(C)C(=O)[C@@H]2CCCN2C(=O)[C@H](CC(C)C)NC(=O)[C@@H](C)C(=O)[C@H](C(C)C)OC(=O)C[C@@H]1O`, the growth in test [1] was -29.6% (active); in test [2], -11.1% (active); in test [3], -22.4% (active); in test [4], -31.1% (active); in test [5], -11.8% (active); in test [6] it was -14.1% (active). Besides, the growth is -37.7% (active) in [7], -22.7% (active) in test [8], -25.5% (active) in test [9] and -65.1% (active) in test [10].
On to `O=c1[nH]c(-c2cn(-c3ccc(Cl)cc3)nn2)nc2ccccc12`, for which the growth in test [1] was 77.6%; in [2] it was 65.5%; in [3] it was 52.4%; in [4] it was 52.5%; in [5], 74.7%; in [6], 62.9%. Besides, the growth is 67.8% in test [7], 61.2% in test [8], 31.9% in test [9] and 99.2% in test [10].
For the compound `CC(=O)OCC1OC(OCC2OC(OC(C)=O)C(OC(C)=O)C(OC(C)=O)C2OC(C)=O)C(OC(C)=O)C(OC(C)=O)C1OC(C)=O` (stereo not given), the growth is 103% in [1]; 83.1% in test [2]; 101% in test [3]; 97.5% in test [4]; 104% in [5]; 91.7% in [6]. The growth in [7] was 104%; in test [8], 94.4%; in test [9], 103%; in [10] it was 107%.
With `O=[N+]([O-])c1cccc(-c2cc(-c3cc(Br)ccc3O)[nH]n2)c1`, the growth is 28.5% in test [1]; 52.6% in [2]; 24.4% in [3]; 25.2% in test [4]; 7.48% (active) in test [5]; 4.45% (active) in test [6]. The growth is 15.1% in test [7], 21.7% in test [8], 27.2% in test [9] and 17.6% in test [10].
On to `CCN(CC)S(=O)(=O)c1ccc2[nH]c(=O)cc(C(=O)Nc3ccc(OC)cc3OC)c2c1`, for which the growth in test [1] is 97.8%; in [2] it was 100%; in test [3] it was 116%; in test [4], 105%; in [5], 123%; in [6], 77.8%. For the same compound, the growth in [7] is 105%; in test [8] it was 110%; in test [9], 107%; in test [10], 110%.
Regarding `CCCCCCCCCCCCOB(OCCCCCCCCCCCC)OCCCCCCCCCCCC`, the growth in test [1] was 88.3%; in [2] it was 99.3%; in [3], 101%; in [4], 94.5%; in test [5], 109%; in [6], 101%. For the same compound, the growth in test [7] is 95.2%; in test [8], 97.8%; in test [9], 120%; in test [10], 98.2%.
For `COc1cc(NCCCN=C(N)NC(N)=NC(C)C)c2ncccc2c1`, the growth in test [1] was 34.7%; in test [2], 92%; in test [3], 52%; in [4], 96.2%; in test [5], 91.9%; in [6] it was 36.9%. The growth was -13.1% (active) in [7], 78.6% in [8], 98.8% in test [9] and -1.53% (active) in test [10].
Consider `Cc1sc2nc(CSc3nnc(-c4ccco4)o3)[nH]c(=O)c2c1C`, for which the growth in test [1] is 121%; in [2], 102%; in test [3], 131%; in test [4] it was 115%; in test [5], 108%; in test [6], 106%. Further, the growth in [7] was 104%; in [8], 101%; in test [9], 111%; in test [10], 109%.
For `Nc1c(C(=O)Nc2ccccc2)sc2nc3c(cc12)CCC3`, the growth was 87.9% in [1]; 85.3% in test [2]; 101% in test [3]; 96.4% in [4]; 91% in test [5]; 55.6% in test [6]. The growth in test [7] is 83.9%; in test [8], 91.2%; in [9] it was 101%; in test [10], 108%.
Turning to `Cc1ccc(Nc2ncnc3c2sc2ncccc23)cc1`, the growth is 101% in test [1]; 91.7% in [2]; 95.9% in test [3]; 103% in test [4]; 97.6% in test [5]; 106% in test [6]. In addition, the growth in test [7] is 106%; in test [8], 98.2%; in test [9], 101%; in test [10], 107%.
